# hgDAF-12 ag: hgDAF-12 agonism, primary luciferase screen; 1.8% of 370,000 active; activation, % at 6.8 µM; AID 687014; HEK293 GAL4-hgDAF12 UAS-luciferase reporter, agonist luminescence; normalized to butyrate control;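 active means activation above a cutoff set at the mean of all screened compounds plus 3 SD, cut at about 10% in these data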
# ssDAF12 agonist: activators of S. stercoralis DAF-12 nuclear receptor; HEK293 ssDAF-12/GRIP1 lit1-tk-luc reporter, luminescence; % of 3 µM dafachronic acid response; activation, % at 6.8 µM; 1% of 370,000 active; AID 652126;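 active means activation above the mean over all tested compounds plus 3 SD, cut at about 0.9% in these data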
# DAX1 inh-1: inhibitors of human orphan nuclear receptor DAX1 (NR0B1); P51843; HEK293 Gal4-DAX1 luciferase reporter, luminescence; inhibition, % at 6.75 µM; 0.99% of 340,000 active; AID 504766;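 active means inhibition above the mean over all tested compounds plus 3 SD, cut at about 4.2% in these data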;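 further: inhibition shows as a rise in luminescence from relieved DAX1 repression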
# Target sequence (P51843 207-470 limits assumed): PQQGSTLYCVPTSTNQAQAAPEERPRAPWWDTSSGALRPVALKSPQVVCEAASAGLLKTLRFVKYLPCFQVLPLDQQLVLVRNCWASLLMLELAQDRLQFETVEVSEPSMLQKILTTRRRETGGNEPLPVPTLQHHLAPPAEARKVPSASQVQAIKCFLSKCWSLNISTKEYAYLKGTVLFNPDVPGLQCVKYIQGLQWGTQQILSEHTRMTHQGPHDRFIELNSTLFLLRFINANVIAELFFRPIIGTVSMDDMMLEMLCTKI
# hcDAF12 agonist: H. contortus DAF-12 activation, primary screen; HEK293 hcDAF-12 lit1-tk-luc reporter, luminescence; 0% DMSO, 100% Δ7-dafachronic acid; activation, % at 6.8 µM; 1.4% of 370,000 active; AID 652067;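 active means activation above the mean of all tested compounds plus 3 SD, cut at about 5.5% in these data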
# SMARCA2 activ: activators of SMARCA2 function; MG213 cells, MMTV-luciferase reporter, dexamethasone, overnight; activation, % at 9.1 µM; 1% of 370,000 active; in the data active means activation above about 7.8%
# DAX1 inh-2: inhibitors of DAX1 repression of SF-1 activated StAR promoter. HEK293T StAR-luciferase reporter, SF-1/DAX-1 repression relief. inhibition, % at 6.8 µM. 1.1% of 370,000 active;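 active means inhibition above the mean over all tested compounds plus 3 SD, cut at about 3.6% in these data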;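 further: higher inhibition means more luminescence from relief of DAX-1 repression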
# DAX1 inh confirm: confirmation of human DAX1 (NR0B1) inhibitors; shares compounds with DAX1 inh-2; HEK293T StAR-promoter luciferase reporter, SF-1/DAX-1 repression; inhibition, % at 6.8 µM; 87% of 2,400 active;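 active means inhibition above the average of every tested compound plus 3 SD, cut at about 3.8% in these data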;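 further: active compounds raise luminescence by relieving repression of the StAR reporter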
# Target sequence (P51843 whole entry, looked up): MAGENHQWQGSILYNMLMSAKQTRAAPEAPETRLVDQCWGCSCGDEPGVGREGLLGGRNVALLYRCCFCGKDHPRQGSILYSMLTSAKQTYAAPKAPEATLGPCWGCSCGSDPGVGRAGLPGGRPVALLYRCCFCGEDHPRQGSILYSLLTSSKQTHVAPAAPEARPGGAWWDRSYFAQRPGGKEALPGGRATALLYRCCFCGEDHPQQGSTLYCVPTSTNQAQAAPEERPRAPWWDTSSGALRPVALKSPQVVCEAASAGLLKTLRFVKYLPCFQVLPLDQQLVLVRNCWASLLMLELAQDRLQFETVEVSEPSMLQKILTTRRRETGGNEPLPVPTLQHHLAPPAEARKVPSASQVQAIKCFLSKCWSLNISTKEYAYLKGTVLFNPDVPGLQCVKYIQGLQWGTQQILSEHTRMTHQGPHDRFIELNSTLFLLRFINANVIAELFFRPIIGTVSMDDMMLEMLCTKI
# SF1 mutant ctr: nonselective inhibitor or artifact in SF-1 mutant DAX1 counter-screen | HEK293 StAR-luciferase, SF-1 AF2 mutant, luminescence | inhibition, % at 6.8 µM | shares compounds with DAX1 inh-2 | 78% of 2,400 active;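 active means inhibition above the mean of all tested compounds plus 3 SD, cut at about 3% in these data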
# SMARCA2 conf: confirmation of SMARCA2 (BRM) function activators; shares compounds with SMARCA2 activ; MG213 cells, MMTV-luciferase with dexamethasone, luminescence, overnight; MG213 cells expressing E1A, Rb sequestered; DMSO wells 0%, reference activator 100%; activation, % at 9.1 µM; 30% of 3,500 active;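 active means activation above its plate's cutoff, the mean activation of tested wells plus 3 SD, cut at about 7.9% in these data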
# VP16 Luc act: GAL4-VP16 reporter activation counter-screen; shares compounds with SMARCA2 activ; HEK293 GAL4-VP16 pG5luc reporter, luciferase luminescence; scaled: DMSO wells 0%, SAHA wells 100%; activation, % at 9.1 µM; 41% of 3,500 active; AID 686939;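 active means activation above the solvent-only control well mean plus 3 SD, averaged across control plates, cut at about 5.2% in these data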
# LXR ag: counter-screen for hcDAF-12 agonists: agonists of human LXR-beta | activation, % at 6.8 µM | shares compounds with hcDAF12 agonist | HEK293 Gal4-LXR tk-luc reporter, luminescence, 24 h; normalized: DMSO 0%, positive control 100% | 3,400 tested, under 10 active | AID 743027;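 active means mean percent activation of the reporter above a cutoff set as the average over tested compounds plus their standard deviation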
# hcDAF12 ag: hcDAF-12 agonism, confirmation assay. activation, % at 6.8 µM. 61% of 3,400 active. shares compounds with hcDAF12 agonist. HEK293 hcDAF-12 lit1-tk-luc reporter, luminescence; % of Δ7-dafachronic acid response;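 active means mean activation across triplicate tests above the threshold derived from the earlier primary screen, cut at about 5.5% in these data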
# hgDAF12 ag: confirmation of H. glycines DAF-12 agonists | shares compounds with hgDAF-12 ag | HEK293 GAL4-hgDAF12 luciferase reporter, agonist mode; percent of butyrate response | activation, % at 6.8 µM | 80% of 3,300 active | AID 743050;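 active means mean activation over triplicate wells above the hit cutoff derived from the earlier primary screen, cut at about 11% in these data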
# LXR ag 2: activates human LXR-beta, counter-screen for DAF-12 agonists | shares compounds with hgDAF-12 ag | 3,300 tested, under 10 active | HEK293 Gal4-LXR luciferase reporter, 24 h | activation, % at 6.8 µM;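 active means mean activation of the triplicate above a set limit carried over from the primary screen, none filed active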
# Numbers stand for hits; . = inactive; / = no result given. This is a sample that favours compounds with a hit; in the whole collection about 4.8% have one here.
SMILES,hgDAF-12 ag,ssDAF12 agonist,DAX1 inh-1,hcDAF12 agonist,SMARCA2 activ,DAX1 inh-2,DAX1 inh confirm,SF1 mutant ctr,hgDAF12 ag,LXR ag 2,others
O=C(O)CN1C(=O)c2ccc(Oc3ccc4c(c3)C(=O)N(CC(=O)O)C4=O)cc2C1=O,.,.,.,.,.,.,/,/,/,/,
Cc1cc(C)n2nc(-c3ccc(F)cc3)cc2n1,18,2.9,.,9.5,.,6.6,13,8.5,18,.,LXR ag=.;hcDAF12 ag=12
N#Cc1ccccc1OCCN1C(=O)c2ccccc2C1=O,.,.,.,.,.,.,/,/,/,/,
O=C(COc1ccc2ccccc2c1)Nc1ccccc1C(=O)O,.,.,.,.,.,.,/,/,/,/,
O=c1c2ccccc2nnn1CCc1ccccc1,16,.,.,7.1,10,10.0,12,6.4,15,.,SMARCA2 conf=11;VP16 Luc act=10;LXR ag=.;hcDAF12 ag=7.8
CCn1c(COc2ccc(=O)n(-c3ccccc3)n2)nnc1SCc1ccccc1C,.,.,.,.,.,.,/,/,/,/,
COc1ccccc1C(=O)COC(=O)Cc1n[nH]c(=O)c2ccccc12,.,.,.,.,.,.,/,/,/,/,
CC[C@H](NC(=O)/C=C/[C@H]1O[C@@H](n2cc(C)c(=O)[nH]c2=O)C[C@@H]1O)c1ccccc1,.,.,/,.,.,.,/,/,/,/,
N/C(=N\OC(=O)/C=C/c1ccccc1Cl)c1ccncc1,21,.,.,6.8,.,9.2,11,6.3,16,.,LXR ag=.;hcDAF12 ag=.
NC(=O)c1ccccc1N/C=C/C(=O)c1ccc(Cl)cc1Cl,16,.,.,8.1,.,6.3,17,7.6,17,.,LXR ag=.;hcDAF12 ag=8.2
CCOc1ccc(NC(=O)c2csc3c2CCCC3)cc1,18,.,.,5.6,.,7.1,12,7.7,16,.,
CCn1c(=O)cc(OCC(=O)NCCCN2CCCC2=O)c2ccccc21,.,.,.,.,.,.,/,/,/,/,
CCOc1cc(CCNC(=O)c2cc3sccc3n2CC)ccc1OC,.,.,/,.,.,.,/,/,/,/,
CCSc1ccc(-c2ccc(C)cc2)nn1,20,.,.,11,13,11,17,7.4,17,.,SMARCA2 conf=14;VP16 Luc act=9.5;LXR ag=.;hcDAF12 ag=6.1
CC(C)C[C@H](NC(=O)N1CC(=O)Nc2ccccc21)C(=O)N[C@H](Cc1c[nH]c2ccccc12)C(=O)O,.,.,.,.,.,.,/,/,/,/,
CCOC(=O)c1cccc(NC(=O)/C=C/c2ccc3c(c2)OCO3)c1,.,.,.,.,.,.,/,/,/,/,
Cc1ccc(C)c(N2CCN(CCCc3ccccc3)CC2)c1,.,.,.,.,.,.,/,/,/,/,
CCOc1ccc(S(=O)(=O)N2CCC(C(=O)NCc3ccccn3)CC2)cc1,.,.,.,.,.,.,/,/,/,/,
COc1ccc(S[C@]2(C(=O)N3CCCC3)CC(=O)N(C(=O)/C=C/c3ccccc3)[C@@H]2c2ccc(OC)cc2)cc1,.,.,/,.,.,.,/,/,/,/,
COc1cc(OC)cc(-c2noc([C@@H]3O[C@H](CO)[C@H](O)[C@H](O)[C@H]3O)n2)c1,.,.,/,.,.,.,/,/,/,/,
N#C/C(=N/Nc1ccc([N+](=O)[O-])cc1)C(=N)N1CCCCC1,19.8,1.6,8.1,6.4,.,5.5,8.2,3.2,21.2,.,
O=C(Nc1cnc2ccccc2c1)c1ccncc1,13.8,.,.,.,.,5.5,10.6,7.5,14.1,.,
Fc1ccc2nc(N3CCCC3)sc2c1,28,.,.,.,.,5.2,7.9,5.0,15,.,
O=C(Nc1ccc(SC(F)(F)F)cc1)c1ccccn1,22,1.1,.,8.4,.,6.1,15,.,20,.,LXR ag=.;hcDAF12 ag=11
O=C(COC(=O)/C=C/c1ccc2ccccc2n1)NNC(=O)c1ccc([N+](=O)[O-])cc1,.,.,.,.,.,.,/,/,/,/,
SMILES,hgDAF-12 ag,ssDAF12 agonist,DAX1 inh-1,hcDAF12 agonist,SMARCA2 activ,DAX1 inh-2,DAX1 inh confirm,SF1 mutant ctr,hgDAF12 ag,LXR ag 2,others
COc1cccc(-c2csc(NC3OC(=O)c4c3ccc(OC)c4OC)n2)c1 (centres undefined),.,.,/,.,.,.,/,/,/,/,
CCN(CC)CCN(C(=O)c1ccc2ncsc2c1)c1nc2cc3c(cc2s1)OCO3,17,2.6,.,16,.,15,11,11,15,.,LXR ag=.;hcDAF12 ag=11
C=CCNc1nc(-c2cc3ccccc3o2)cs1,18,1.5,.,9.1,.,6.5,14,4.1,18,.,LXR ag=.;hcDAF12 ag=8.3
Cc1nc(C(=O)N2CCC(C)(C(=O)NS(=O)(=O)C3CC3)C2)c(C)o1 (centres undefined),.,.,/,.,.,.,/,/,/,/,
COc1ccc(C)cc1NC(=O)ON=C1CCCCC1,.,.,/,.,.,.,/,/,/,/,
O=C(NC(=S)Nc1ccc2c(c1)OCCO2)c1ccccc1,14,.,.,.,9.7,4.7,16,8.7,21,.,SMARCA2 conf=.;VP16 Luc act=9.1
CCOC(=O)c1ccc(Nc2ccc(C(C)=O)cc2)cc1,21,1.3,/,7.7,.,9.0,7.0,5.7,19,.,LXR ag=.;hcDAF12 ag=10
COC(=O)CSc1nc2nc(-c3cccs3)cc(C(F)(F)F)c2c(=O)[nH]1,.,.,.,.,.,.,/,/,/,/,
CC(C)Oc1cc(O)c2c(=O)c(-c3ccc(O)cc3)coc2c1,26,.,.,7.6,.,5.3,11,5.7,20,.,LXR ag=.;hcDAF12 ag=.
C=CCn1c(=O)c(C(=O)Nc2ccccc2S(N)(=O)=O)c(O)c2ccccc21,15,1.1,.,12,11,5.8,10,4.0,11,.,SMARCA2 conf=16;VP16 Luc act=.;LXR ag=.;hcDAF12 ag=.

# Screens: PubChem BioAssay, The Scripps Research Institute Molecular Screening Center
